Reference: PubChem BioAssay (Tox21)
Records with an inconclusive call do not appear. Values without a mark were called inactive. The call rests on the fitted dose curve; in most records, active means well fitted cell-killing curve with a large enough effect in the repeat runs; inconclusive means weak or mixed curves; inactive means no such curve, though single readings can be large or run the other way.
On the % scale 0 is the no-effect control and ±100 the full control effect.

Test: qHTS assay to identify small molecule agonists of the peroxisome proliferator-activated receptor delta (PPARd) signaling pathway - cell viability counter screen (AID 743211); further: nearly all actives have a fitted effect of over 55% in size
Settings: PPARd-bla HEK293H viability, CellTiter-Glo luminescence, 17 h; series mostly up to 62.6 µM; activity change, negative = cytotoxicity: at the top concentration
Text: U.S. Tox21 Program National Center for Advancing Translational Sciences [NCATS] NIH Chemical Genomics Center [NCGC] U.S. Environmental Protection Agency [EPA] National Institutes of Environmental Health Sciences [NIEHS] National Toxicology Program [NTP] U.S. Food and Drug Administration [FDA] Tox21 Assay Overview: The peroxisome proliferator-activated receptors (PPARs) are lipid-activated transcription factors of the nuclear receptor superfamily with three distinct subtypes namely PPAR alpha, PPAR delta (PPARd) and PPAR gamma. All these subtypes heterodimerizes with Retinoid X receptor (RXR) and have different physiological functions. […] To identify the compounds that activate PPAR-delta signaling, GeneBLAzer PPAR delta UAS-bla HEK293H cell line (Invitrogen, Carlsbad, CA, USA) containing a beta-lactamase reporter gene under the control of an Upstream Activator Sequence (UAS) was used to screen the Tox21 compound library. The cytotoxicity of the Tox21 compound library against the PPARd-bla cell line was tested in parallel by measuring the cell viability using CellTiter-Glo assay (Promega, Madison, WI) in the same wells.
Tox21 Assay Protocol Summary: PPARd-bla cells were dispensed at 3000 cells/6uL/well in 1536-well black wall/clear bottom plates using a Multidrop Combi (Thermo Fisher Scientific, Waltham, MA) dispenser. After the assay plates were incubated at 37 C and 5% CO2 for 5 h, 23 nL of compounds dissolved in DMSO, positive controls or DMSO only was transferred to the assay plate by a Pintool station (Kalypsys, San Diego, CA). The assay plates were incubated at 37C for 17 h. After 1 uL of LiveBLAzerTM B/G FRET substrate was added using a Bioraptr Flying Reagent Dispenser (FRD) workstation (Beckman Coulter, Indianapolis, IN, USA), the plates were incubated at room temperature for 2 h, and fluorescence intensity was measured by an Envision plate reader (PerkinElmer, Shelton, CT). For cell viability readout that measures cytotoxicity, 3 ul/well of CellTiter-Glo reagent was added into the assay plates using a Bioraptr FRD. After 30 min incubation at room temperature, the luminescence intensity in the plates was measured using a ViewLux plate reader (PerkinElmer).
With `C[C@@H](O)C(=O)O` the “activity change, negative = cytotoxicity” value was 6.5% [at 81.1 µM].
With `C=Cc1ccc(C(C)(C)C)cc1` the “activity change, negative = cytotoxicity” value was 0.368%.
For `C=CCSSCCC`, the “activity change, negative = cytotoxicity” value was -0.288%.
With `CC(C)Nc1ccccc1` the “activity change, negative = cytotoxicity” value was 8.28%.
For `OC[C@H]1O[C@@H](O[C@@H]2[C@@H](CO)O[C@](O)(CO)[C@H]2O)[C@H](O)[C@@H](O)[C@H]1O`, the “activity change, negative = cytotoxicity” value was 12.6%.
For `Cc1c(NC(=O)c2cccnc2)c(=O)n(-c2ccccc2)n1C`, the “activity change, negative = cytotoxicity” value was 4.4%.
For `CC/C=C\CCOC(=O)c1ccccc1O`, the “activity change, negative = cytotoxicity” value was 5.39%.
With `Cc1ccc(C(C)NC(=O)[C@@H](NC(=O)OC(C)C)C(C)C)cc1` (stereo not given in full) the “activity change, negative = cytotoxicity” value was -3.43%.
With `CC1CCc2c(N3CCC(O)CC3)c(F)cc3c(=O)c(C(=O)O)cn1c23` (stereo not given) the “activity change, negative = cytotoxicity” value was 7.67%.
In the case of `Cc1c(Cl)cccc1Cl`, the “activity change, negative = cytotoxicity” value is reported as -0.6%.
For `CCCCCCCCCCCCCCC(=O)NC(CO)CCCCCCCCCCCCCC` (stereo not given), the “activity change, negative = cytotoxicity” value was 15.1% [at 81.1 µM].
With `O=C(O)CSCC(=O)NC1CCSC1=O` (stereo not given) the “activity change, negative = cytotoxicity” value was 15.9%.
For `OCC1(CO)COCOC1`, the “activity change, negative = cytotoxicity” value was 0.0568%.
In the case of `CC(=O)O[Si](C)(OC(C)=O)OC(C)=O`, the “activity change, negative = cytotoxicity” value is reported as -9.45% [at 81.1 µM].
With `CC(C)(CO)C(O)C(=O)NCCCO` (stereo not given) the “activity change, negative = cytotoxicity” value was 5.55%.
With `C=CC(=O)CCCCC` the “activity change, negative = cytotoxicity” value was -8.94% [at 81.1 µM].
For `O=C(NCN1CCOCC1)c1cnccn1`, the “activity change, negative = cytotoxicity” value was 4.91%.
For `COc1cc2c(cc1OC)C(=O)C(CC1CCN(Cc3ccccc3)CC1)C2` (stereo not given), the “activity change, negative = cytotoxicity” value was -1.95%.
For `CC(=O)CC(=O)OC(C)(C)C`, the “activity change, negative = cytotoxicity” value was 1.46%.
With `CC(C)c1ccc(C=O)cc1` the “activity change, negative = cytotoxicity” value was 4.42%.
In the case of `O=C[O][Al]([O]C=O)[O]C=O`, the “activity change, negative = cytotoxicity” value is reported as 6.9%.
In the case of `CC(O)CC(C)O` (stereo not given), the “activity change, negative = cytotoxicity” value is reported as -0.359%.
With `CO[Si](CCCn1c(=O)n(CCC[Si](OC)(OC)OC)c(=O)n(CCC[Si](OC)(OC)OC)c1=O)(OC)OC` the “activity change, negative = cytotoxicity” value was 10.1%.
In the case of `CC(C)CO`, the “activity change, negative = cytotoxicity” value is reported as 8.57% [at 81.1 µM].
With `Cc1ccc(C)c([N+](=O)[O-])c1` the “activity change, negative = cytotoxicity” value was -1.41%.
For `C[Si]1(C)O[Si](C)(C)O[Si](C)(C)O[Si](C)(C)O[Si](C)(C)O1`, the “activity change, negative = cytotoxicity” value was 1.16%.
For `COc1ccc2c(c1)c1c3n2CCN(C)C3=NCC1`, the “activity change, negative = cytotoxicity” value was 1.22%.
In the case of `CCCC(=O)OCCC(C)CCC=C(C)C` (stereo not given), the “activity change, negative = cytotoxicity” value is reported as 3.79%.
With `C/C=C(\C)C(C)=O` the “activity change, negative = cytotoxicity” value was -0.886%.
With `CCCCCCCCCOC(=O)c1ccccc1C(=O)OCCCCCCCCC` the “activity change, negative = cytotoxicity” value was 1.17%.
For `CN(C)C(C)(C)CO`, the “activity change, negative = cytotoxicity” value was 0.285%.
For `CCN(CC)CCN`, the “activity change, negative = cytotoxicity” value was 4.16%.
For `CCC(C)C(C)=O` (stereo not given), the “activity change, negative = cytotoxicity” value was 6.06%.
In the case of `CCCCCc1cccc(=O)o1`, the “activity change, negative = cytotoxicity” value is reported as 10.6%.
For `CC12CCC(C1)C(C)(C)C2O` (stereo not given), the “activity change, negative = cytotoxicity” value was 8.38%.
For `Cc1ccc(C(=O)O)cc1[N+](=O)[O-]`, the “activity change, negative = cytotoxicity” value was 11.5%.
With `CC(N)CCCC(C)(C)O` (stereo not given) the “activity change, negative = cytotoxicity” value was 0.0024%.
With `OC1(c2ccc(Cl)cc2)CCNCC1` the “activity change, negative = cytotoxicity” value was 0.777%.
With `Cc1c(N)cccc1Cl` the “activity change, negative = cytotoxicity” value was -5.5%.
For `CC(CO)(CO)CO`, the “activity change, negative = cytotoxicity” value was 1.09% [at 81.1 µM].
